Results from PubChem BioAssay (Tox21).
Results filed as inconclusive are left out. Where a call stands in place of a potency, no number is given. A number with no mark means an inactive call. The source made the active and inactive calls. The call rests on the fitted dose curve; in most records, active means well fitted cell-killing curve with a large enough effect in the repeat runs; inconclusive means weak or mixed curves, or effect the other way; inactive means flat fitted curve, though single readings scatter.

experiment: qHTS assay to identify small molecule antagonists of the constitutive androstane receptor (CAR) signaling pathway - cell viability counter screen (AID 1224837); details: HepG2-CYP2B6-hCAR viability, CellTiter-Fluor, 23 h, co-treated with 50 nM CITCO; series mostly up to 92.4 µM; further: nearly all actives have a fitted effect of over 45% in size
Source text: National Center for Advancing Translational Sciences [NCATS]
NIH Chemical Genomics Center [NCGC]
U.S. Environmental Protection Agency [EPA]
National Institutes of Environmental Health Sciences [NIEHS]
National Toxicology Program [NTP]
U.S. Food and Drug Administration [FDA]
The constitutive androstane receptor (CAR) is a nuclear receptor which regulates multiple drug metabolizing enzymes (DMEs) and transporters. Activating CAR will generally increase the transcription and subsequent translation of CYP2B6 and CYP3A4. These two DMEs represent about 50% of the drug metabolizing potential in the body. When CAR is deactivated, the metabolizing potential in the body will decrease, subsequently increasing the toxicity in the body or lowering the therapeutic potential of a pro-drug. Recently, there have also been studies performed indicating CARs role in energy metabolism and cancer therapy. Therefore, inhibiting CARs activity could have a potential effect on diabetes and cancer. Identifying environmental toxins and compounds which modulate CAR, through the use of the Tox21 10K compound collection, will be an important step in determining the toxicity and potential therapeutic effects these factors will have on the human body. To differentiate true CAR antagonists from cytotoxic substances, the assay is multiplexed with a cell viability assay.
Tox21 Assay Protocol Summary:
A double-stable (hCAR and CYP2B6-2.2kb) transfected cell line, derived from human hepatoma (HepG2) cells, was utilized for the duration of the quantitative high-throughput screens. The HepG2-CYP2B6-hCAR cells were dispensed at 2500 cells/4 uL/well in 1536-well white solid bottom plates using a Multidrop Combi. After the assay plates were incubated at 37 C/5% CO2 for 4 hrs, 23 nL of compounds at 15 concentrations (from 5-48 columns) or positive control (from 1 to 4 columns) were transferred to the assay plates using a Pintool station. One uL of CITCO (final concentration = 50 nM) was added, using a Flying Reagent Dispenser, inside each well. After a 23 hr incubation period at 37 C/5% CO2, 1 uL of CellTiter-Fluor reagent was added into each well of the assay plates using a Flying Reagent Dispenser. The fluorescence intensity in the plates was then measured using a ViewLux plate reader.

Structure (SMILES) | Potency | activity change, negative = cytotoxicity
CC(C)(C)C(=O)Cl | inactive | 
CCOP(=S)(OCC)SCCl | inactive | 
CCC1(CC)C(=O)C=CNC1=O | inactive | 
ClCCCCl | inactive | 
CC(Cl)(Cl)Cl | inactive | 
N#CN=C1SCCN1Cc1ccc(Cl)nc1 | inactive | 
CCOC1Oc2ccc(OS(C)(=O)=O)cc2C1(C)C (stereo not given) | inactive | 
CCc1cc(OC)c(C[C@H](C)N)cc1OC | inactive | 
NNCc1ccccc1 | inactive | 
CCOC(=O)Nc1cccc(OC(=O)Nc2ccccc2)c1 | inactive | 
OP(O)c1ccccc1 | inactive | 
C#CC(C)(C)O | inactive | 
CCC1(c2ccccc2)C(=O)N(COC)C(=O)N(COC)C1=O | inactive | 
CCN(CC)CCOC(=O)C(O)(c1ccccc1)c1ccccc1 | inactive | 
Oc1ccc2c3c1O[C@H]1[C@@H](O)C=C[C@H]4[C@@H](C2)NCC[C@@]341 | inactive | 
N[C@@H](Cc1ccc(Oc2cc(I)c(O)c(I)c2)c(I)c1)C(=O)O | inactive | 
CC[C@H](O)C(C[C@H](C)N(C)C)(c1ccccc1)c1ccccc1 | inactive | 
CN(C)C1CCCCC1 | inactive | 
Cc1ccc(S(=O)(=O)N[C@@H](CCCCN)C(=O)CCl)cc1 | inactive | 
Cc1ccc2c(c1)C1CN(C)CCC1N2 (stereo not given) |  | 1.97% [at 19 µM]

Structure (SMILES) | Potency | activity change, negative = cytotoxicity
CC(=NC#N)N(C)Cc1ccc(Cl)nc1 | inactive | 
CCCCCCCC(=O)Cl | inactive | 
O=C(O)C(Cl)Br (stereo not given) | inactive | 
CCCOc1nn(C(=O)NS(=O)(=O)c2ccccc2C(=O)OC)c(=O)n1C | inactive | 
COP(=O)(OC)O/C(C)=C/C(=O)N(C)C | inactive | 
S=C=S | inactive | 
COc1cccc([C@@]2(O)CCCC[C@@H]2CN(C)C)c1 | inactive | 
CC(C)c1ccc(O)cc1 | inactive | 
CCOC(=O)NC(C)(C)Cc1ccc(Cl)cc1 | inactive | 
COC1=CC(=O)O[C@@H](/C=C/c2ccccc2)C1 | inactive | 
CC(C)NCC(O)c1ccc([N+](=O)[O-])cc1 (stereo not given) | inactive | 
CC(C)[N+](C)(CCC(C(N)=O)(c1ccccc1)c1ccccc1)C(C)C | inactive | 
COc1cc(CC(C)N)cc(OC)c1OC (stereo not given) | inactive | 
NC(=O)CS(=O)C(c1ccccc1)c1ccccc1 (stereo not given) | inactive | 
C[C@H](N)C(=O)c1ccccc1 | inactive | 
CCOP(=S)(OCC)Oc1ccc(Cl)cc1Cl | inactive | 
CCC(C)C(C)(COC(N)=O)COC(N)=O (stereo not given) | inactive | 
CCCC(C)(COC(N)=O)COC(N)=O | inactive | 
CCc1ccc(C2CCNCC2)cc1 | inactive | 
O=C1CC(=O)NC(=O)N1 | inactive | 
